Data: PubChem BioAssay AID1159580 (chemical genetic matrix, 2015)
The whole screen tested about 5,500 compounds, of which about 2,000 (36%) were called active. Not shown: some 18% with an inconclusive outcome. No stated cut-off is given here; in the data, active means normalized growth mostly below about 0.91 (no sharp cut-off); inconclusive means no clear call, values can overlap the other calls; inactive means mostly above about 0.92. This is one part of the list.

Assay: chemical genetic growth profiling, strain panel (AID 1159580);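 further: tested at 20 µM; growth read once vehicle control cultures reached saturation at 30 °C; 1 = growth at the plate median or of vehicle wells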
Settings: growth OD
[1] = S. cerevisiae deletion strains, locus YHR030C, strain SLT2, stronger effect = lower value
[2] = S. cerevisiae deletion strains, locus YJL095W, strain BCK1, stronger effect = lower value

Measured: normalized growth

COc1cc(O)cc(O)c1C(C)=O
inactive: [1] 0.969 | S. cerevisiae deletion strains, locus YHR079C, strain IRE1, stronger effect = lower value 0.981 | [2] 0.984 | S. cerevisiae deletion strains, locus YJR066W, strain TOR1, stronger effect = lower value 0.916 | S. cerevisiae deletion strains, locus YLR113W, strain HOG1, stronger effect = lower value 0.971 | S. cerevisiae deletion strains, locus YNL183C, strain NPR1, stronger effect = lower value 0.907 | S. cerevisiae deletion strains, locus YOR231W, strain MKK1, stronger effect = lower value 0.985 | S. cerevisiae deletion strains, locus YPL256C, strain CLN2, stronger effect = lower value 0.97

COc1cc(O)c(C(=O)c2ccccc2)c(OC)c1
inactive: S. cerevisiae deletion strains, locus YAL013W, strain DEP1, stronger effect = lower value 0.982 | S. cerevisiae deletion strains, locus YBR021W, strain FUR4, stronger effect = lower value 0.898 | S. cerevisiae deletion strains, locus YBR229C, strain ROT2, stronger effect = lower value 0.985 | S. cerevisiae deletion strains, locus YCL029C, strain bik1, stronger effect = lower value 0.996 | S. cerevisiae deletion strains, locus YDL035C, strain GPR1, stronger effect = lower value 0.972 | S. cerevisiae deletion strains, locus YDL074C, strain BRE1, stronger effect = lower value 0.922 | S. cerevisiae deletion strains, locus YDL101C, strain DUN1, stronger effect = lower value 0.986 | S. cerevisiae deletion strains, locus YDL134C, strain PPH21, stronger effect = lower value 0.984 | S. cerevisiae deletion strains, locus YDL185W, strain tfp1, stronger effect = lower value 0.989 | S. cerevisiae deletion strains, locus YDL192W, strain arf1, stronger effect = lower value 0.982 | S. cerevisiae deletion strains, locus YDR101C, strain arx1, stronger effect = lower value 0.961 | S. cerevisiae deletion strains, locus YDR150W, strain NUM1, stronger effect = lower value 0.994 | S. cerevisiae deletion strains, locus YDR162C, strain NBP2, stronger effect = lower value 0.907 | S. cerevisiae deletion strains, locus YDR318W, strain mcm21, stronger effect = lower value 0.956 | S. cerevisiae deletion strains, locus YDR388W, stronger effect = lower value 0.978 | S. cerevisiae deletion strains, locus YDR502C, strain sam2, stronger effect = lower value 0.937 | S. cerevisiae deletion strains, locus YEL061C, strain CIN8, stronger effect = lower value 0.984 | S. cerevisiae deletion strains, locus YER110C, stronger effect = lower value 0.994 | S. cerevisiae deletion strains, locus YER155C, strain BEM2, stronger effect = lower value 0.989 | S. cerevisiae deletion strains, locus YER167W, strain BCK2, stronger effect = lower value 0.954 | S. cerevisiae deletion strains, locus YGL078C, strain dbp3, stronger effect = lower value 0.99 | S. cerevisiae deletion strains, locus YGL086W, strain mad1, stronger effect = lower value 0.983 | S. cerevisiae deletion strains, locus YGL248W, strain PDE1, stronger effect = lower value 0.983 | S. cerevisiae deletion strains, locus YGR078C, strain PAC10, stronger effect = lower value 0.927 | S. cerevisiae deletion strains, locus YGR135W, strain pre9, stronger effect = lower value 0.92 | S. cerevisiae deletion strains, locus YGR229C, strain SMI1, stronger effect = lower value 0.885 | S. cerevisiae deletion strains, locus YGR252W, strain gcn5, stronger effect = lower value 0.914 | [1] 0.945 | S. cerevisiae deletion strains, locus YHR079C, strain IRE1 (second series), stronger effect = lower value 0.966 | S. cerevisiae deletion strains, locus YHR094C, strain hxt1, stronger effect = lower value 0.986 | S. cerevisiae deletion strains, locus YHR129C, strain ARP1, stronger effect = lower value 0.972 | S. cerevisiae deletion strains, locus YHR200W, strain rpn10, stronger effect = lower value 0.985 | S. cerevisiae deletion strains, locus YIL066C, strain RNR3, stronger effect = lower value 0.938 | S. cerevisiae deletion strains, locus YIL073C, strain SPO22, stronger effect = lower value 1 | S. cerevisiae deletion strains, locus YIL125W, strain kgd1, stronger effect = lower value 0.981 | S. cerevisiae deletion strains, locus YIR030C, strain dcg1, stronger effect = lower value 0.979 | [2] 0.806 | S. cerevisiae deletion strains, locus YJL134W, strain LCB3, stronger effect = lower value 0.986 | S. cerevisiae deletion strains, locus YJL168C, strain set2, stronger effect = lower value 0.99 | S. cerevisiae deletion strains, locus YJL187C, strain SWE1 (second series), stronger effect = lower value 0.964 | S. cerevisiae deletion strains, locus YJR043C, strain POL32, stronger effect = lower value 0.981 | S. cerevisiae deletion strains, locus YJR075W, strain HOC1, stronger effect = lower value 0.935 | S. cerevisiae deletion strains, locus YKL009W, strain mrt4, stronger effect = lower value 0.99 | S. cerevisiae deletion strains, locus YKL068W, stronger effect = lower value 0.986 | S. cerevisiae deletion strains, locus YKL085W, strain MDH1 (second series), stronger effect = lower value 0.987 | S. cerevisiae deletion strains, locus YKL085W, strain MDH1, stronger effect = lower value 0.987 | S. cerevisiae deletion strains, locus YKL190W, strain CNB1, stronger effect = lower value 0.991 | S. cerevisiae deletion strains, locus YKR001C, strain vps1, stronger effect = lower value 0.936 | S. cerevisiae deletion strains, locus YLR039C, strain RIC1, stronger effect = lower value 0.827 | S. cerevisiae deletion strains, locus YLR058C, strain SHM2, stronger effect = lower value 0.984 | S. cerevisiae deletion strains, locus YLR102C, strain apc9, stronger effect = lower value 0.98 | S. cerevisiae deletion strains, locus YLR262C, strain YPT6, stronger effect = lower value 0.817 | S. cerevisiae deletion strains, locus YLR268W, strain sec22, stronger effect = lower value 0.904 | S. cerevisiae deletion strains, locus YLR330W, strain CHS5, stronger effect = lower value 0.984 | S. cerevisiae deletion strains, locus YLR342W, strain FKS1 (second series), stronger effect = lower value 0.88 | S. cerevisiae deletion strains, locus YLR371W, strain rom2, stronger effect = lower value 0.991 | S. cerevisiae deletion strains, locus YML016C, strain PPZ1, stronger effect = lower value 0.981 | S. cerevisiae deletion strains, locus YML032C, strain rad52, stronger effect = lower value 0.994 | S. cerevisiae deletion strains, locus YML124C, strain tub3, stronger effect = lower value 0.983 | S. cerevisiae deletion strains, locus YMR078C, strain ctf18, stronger effect = lower value 0.98 | S. cerevisiae deletion strains, locus YMR223W, strain ubp8, stronger effect = lower value 0.966 | S. cerevisiae deletion strains, locus YMR263W, strain SAP30, stronger effect = lower value 0.962 | S. cerevisiae deletion strains, locus YMR307W, strain GAS1, stronger effect = lower value 0.647 | S. cerevisiae deletion strains, locus YNL067W, strain RPL9B, stronger effect = lower value 0.953 | S. cerevisiae deletion strains, locus YNL128W, strain TEP1, stronger effect = lower value 0.991 | S. cerevisiae deletion strains, locus YNL153C, strain GIM3, stronger effect = lower value 0.961 | S. cerevisiae deletion strains, locus YNL233W, strain BNI4, stronger effect = lower value 0.904 | S. cerevisiae deletion strains, locus YNL250W, strain rad50, stronger effect = lower value 1 | S. cerevisiae deletion strains, locus YNL271C, strain bni1, stronger effect = lower value 0.982 | S. cerevisiae deletion strains, locus YNL298W, strain CLA4, stronger effect = lower value 0.987 | S. cerevisiae deletion strains, locus YNL322C, strain KRE1, stronger effect = lower value 0.99 | S. cerevisiae deletion strains, locus YNR052C, strain pop2, stronger effect = lower value 1.01 | S. cerevisiae deletion strains, locus YOL006C, strain TOP1, stronger effect = lower value 0.824 | S. cerevisiae deletion strains, locus YOL012C, strain htz1 0.9 | S. cerevisiae deletion strains, locus YOL147C, strain pex11, stronger effect = lower value 0.965 | S. cerevisiae deletion strains, locus YOR061W, strain CKA2, stronger effect = lower value 0.989 | S. cerevisiae deletion strains, locus YOR069W, strain VPS5, stronger effect = lower value 0.987 | S. cerevisiae deletion strains, locus YOR136W, strain idh2, stronger effect = lower value 1.01 | S. cerevisiae deletion strains, locus YOR144C, strain elg1, stronger effect = lower value 0.983 | S. cerevisiae deletion strains, locus YOR184W, strain ser1, stronger effect = lower value 0.931 | S. cerevisiae deletion strains, locus YOR316C, strain cot1, stronger effect = lower value 0.981 | S. cerevisiae deletion strains, locus YPL055C, strain LGE1, stronger effect = lower value 0.927 | S. cerevisiae deletion strains, locus YPL241C, strain CIN2, stronger effect = lower value 0.986 | S. cerevisiae deletion strains, locus YPR119W, strain clb2, stronger effect = lower value 0.98 | S. cerevisiae deletion strains, locus YPR141C, strain kar3, stronger effect = lower value 0.99 | S. cerevisiae deletion strains, locus YPR163C, strain tif3, stronger effect = lower value 0.928 | S. cerevisiae deletion strains, locus YPR167C, strain met16, stronger effect = lower value 0.978 | S. cerevisiae deletion strains, strain wtn01, stronger effect = lower value 0.929 | S. cerevisiae strains, strain wild type, stronger effect = lower value 0.983
active: S. cerevisiae deletion strains, locus YLR418C, strain cdc73, stronger effect = lower value 0.813 | S. cerevisiae deletion strains, locus YNL307C, strain MCK1, stronger effect = lower value 0.73
